In PubChem BioAssay (NCATS):
“And” between values parts separate entries of the source, which are not always exact repeats. Equal values may be shown once. Records with an inconclusive call do not appear. Unmarked numbers belong to inactive results. The source made the active and inactive calls.

Assay: qHTS assay for small molecule agonists of the antioxidant response element (ARE) signaling pathway (AID 651741; active = well fitted activation curve with a large enough effect in the signal ratio; the % refers to the signal ratio; note: potency is the fitted concentration of half-maximal effect)
Details: HepG2 ARE-bla reporter, beta-lactamase FRET ratio, 16 h; series mostly up to 96 µM
Method in brief: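 Compounds in DMSO are pinned onto HepG2 ARE-bla cells (2,000/well) that were preincubated 5 h; plates stay 16 h at 37 C, then beta-lactamase activity is detected with LiveBLAzer B/G substrate by fluorescence.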

| Structure (SMILES) | Potency |
| --- | --- |
| CNC(=O)Oc1cccc2ccccc12 | 33.5 µM (active) and 17.2 µM (active) |
| Cc1ccc(N=CN(C)C=Nc2ccc(C)cc2C)c(C)c1 | 24.3 µM (active) |
| COP(=O)(OC)C(O)C(Cl)(Cl)Cl (stereo not given) | 19.3 µM (active) |
| CCCCCCCCCCCCCCCC[n+]1ccccc1 | 10.6 µM (active) |
| COP(=O)(OC)OC=C(Cl)Cl | 37.6 µM (active) and 42.2 µM (active) and 30.6 µM (active) |

Assay: qHTS assay for small molecule activators of the p53 signaling pathway (AID 651743; active = well fitted activation curve with a large enough effect in the signal ratio, not every such curve was filed as active; the % refers to the signal ratio; note: % of control where 0% means no effect)
Details: HCT-116 p53RE-bla, beta-lactamase FRET ratio, 16 h; activation: active compounds read high
Method in brief: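 Cell-based beta-lactamase reporter (p53 response elements, HCT-116 background). After a 5-hour preincubation, cells received compound for 16 hours at 37 C; substrate development ran 2 hours at room temperature.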

| Structure (SMILES) | activation |
| --- | --- |
| C=CCOC(Cn1ccnc1)c1ccc(Cl)cc1Cl (stereo not given) | 19.4% and 4.84% |
| CNC(=O)Oc1cccc2ccccc12 | 1.34% |
| Cc1ccc(N=CN(C)C=Nc2ccc(C)cc2C)c(C)c1 | 15.6% |
| COP(=O)(OC)C(O)C(Cl)(Cl)Cl (stereo not given) | 6.58% |
| CCCCCCCCCCCC[N+](C)(C)CCOc1ccccc1 | 13.3% |
